The whole screen tested about 2,500 compounds, of which about 1,100 (44%) were called active. So high a share suggests a set chosen from earlier hits. The list shows a part of the results. A number with no mark means an inactive call.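 Rule for the calls: active = inhibition above 50% at 4 µM in the single-point screen; inactive = inhibition of 50% or less.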
Experiment: blockers of TNF-a NF-kB luciferase induction – cell-based, HEK293T NF-kB-Luc, luminescence, selectivity assay for NOD1/NOD2 signaling inhibitor project, primary screen (AID 1852)
Conditions: TNF-a induced, 14 h, at 4 µM, active compounds read high

| Compound | inhibition |
| --- | --- |
| O=C(Nc1c(Cl)ccc2nsnc12)c1ccc([N+](=O)[O-])o1 | 16% |
| COc1cc([N+](=O)[O-])cc(/C=C2/SC(=S)N(Cc3ccccc3)C2=O)c1O | 81.1% (active) |
| O=c1nc(/C=C/c2ccccc2C(F)(F)F)cc(C(F)(F)F)[nH]1 | -14.4% |
| COc1ccc(CCNc2oc(COc3ccc(Br)cc3)nc2C#N)cc1OC | 24.5% |
| Cc1cccc(NC(=O)/C=C/c2ccc([N+](=O)[O-])s2)c1 | 57.7% (active) |
| CN(C)c1ccc(-c2noc(C3CCN(S(=O)(=O)c4cccc(Cl)c4)CC3)n2)cc1 | 31% |
| COc1cc(OC)cc(-c2nnc(NC(=O)c3ccc4c(c3)OCCO4)o2)c1 | 105% (active) |
| O=C(Sc1cccc2cccnc12)c1ccc(F)cc1 | 101% (active) |
| COc1ccc2[nH]c(=O)c(CN(Cc3cccnc3)S(=O)(=O)c3ccccc3F)cc2c1 | 50.9% (active) |
| Cc1ccc(Cl)c(NC(=O)COC(=O)c2ccccc2C(=O)c2ccc(Cl)c([N+](=O)[O-])c2)c1Cl | 84.2% (active) |
| CCCCC(=O)/C=C/n1c(=S)oc2ccccc21 | -6.6% |
| O=C(Nc1nc(-c2cc(F)ccc2F)cs1)c1ccccn1 | 91.2% (active) |
| CCCCCOc1ccc(/C=C/c2c([N+](=O)[O-])c(=O)n(C)c(=O)n2C)cc1 | 21.4% |
| COc1cc(/C=C/C(=O)c2ccc(NS(=O)(=O)c3ccc(C)cc3)cc2)cc(OC)c1O | 78.9% (active) |
| COc1ccccc1/C=C1\S/C(=N/NC(=O)c2cccc(Br)c2)NC1=O | -30.6% |
| COc1ccc(-n2nc(C#N)c(Cl)cc2=O)cc1 | 59.1% (active) |
| Cc1ccc(OCC(=O)c2cc(C)n(Cc3cccs3)c2C)c([N+](=O)[O-])n1 | 68.2% (active) |
| CCCCCCCn1c2c(c(=N)c3c1CCC3)CCCC2 | 76.9% (active) |
| Cc1ccc(CS(=O)(=O)c2ncc(Cl)c(C(=O)Nc3nnc(C(C)C)s3)n2)cc1 | 85.6% (active) |
| CC(C)CC(=O)/C(=C\c1ccc(Cl)cc1Cl)n1cncn1 | 64.5% (active) |
| Nc1[nH]nc2ncc3cc4ccccc4nc3c12 | 36.8% |
| CC(=O)c1cn(CCOc2ccccc2C)c2ccccc12 | 46.6% |
| CC[C@@H](C)[C@H](NC(=O)OC(C)(C)C)c1nnc(S(=O)(=O)Cc2cc(C)ccc2C)o1 | 38.2% |
| O=[N+]([O-])c1ccccc1S(=O)(=O)Nc1cccc2cccnc12 | 35% |
| CCN1C(=O)C(CC(=O)Nc2cccc(C(C)=O)c2)S/C1=N\c1ccccn1 (centres undefined) | -2.9% |
| Cc1ccc(-c2csc3ncnc(Sc4nnc(CN5CCCCCC5=O)o4)c23)cc1 | 93.2% (active) |
| Cc1ccc(C(C)C)c(OCc2ccc(-c3nnco3)cc2)c1 | 12.4% |
| Cc1ccc(N=c2c([N+](=O)[O-])nn(-c3ccc4c(c3)OCCO4)n2O)cc1F | 0.1% |
| c1csc(CCNc2ncnc3sc4c(c23)CCC4)c1 | 62.9% (active) |
